Laboratory results reported in PubChem BioAssay AID1345083 (National Center for Advancing Translational Sciences (NCATS), 2018).
Out of some 94,000 compounds screened, about 6,200 (6.6%) were called active. A call without a number means that no potency is given here. Another 31% or so got no clear call; they are omitted. The call rests on the fitted dose curve; in most records, active means well fitted inhibition curve with a large enough effect; inconclusive means small, poorly fitted or top-dose-only effect; inactive means flat fitted curve, though single readings scatter. Only a selection was taken, and actives are over-represented in it overall.

Assay: Cytotoxic Profiling in HEK 293 Cell Line of Diverse Libraries Using Quantitative High-Throughput Screening; further: nearly all actives have a fitted effect of over 60% in size
Details: HEK 293 viability, ATP luminescence (CellTiter-Glo), 48-72 h; series mostly up to 115 µM
Outline: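 Cells seeded first (HEK 293, 250 cells/well), then compound added by pintool. Incubation ran 48 or 72 hr at 37 degree Celsius. CellTiter-Glo was added and luminescence imaged after 10 min at room temperature.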
Potency means the concentration at half of the fitted maximal effect.

| Structure (SMILES) | Potency |
| --- | --- |
| CC(C)CCN1CCC2(CC1)C(=O)NCN2Cc1ccc(Cl)cc1 | inactive |
| C#CCNC(=O)C[C@@H]1O[C@H](CNC(C)=O)[C@@H](O)[C@H]1O | inactive |
| Cn1c(=O)[nH]cc(CC(=O)N2CCn3nc(Cc4ccccc4)cc3C2)c1=O | inactive |
| Cc1c(C(=O)N2CCn3nc(CO)cc3C2)cnc2cc(=O)[nH]n12 | inactive |
| O=C(NCc1ccccc1-n1cncn1)C1CC(=O)N(Cc2ccccn2)C1 (stereo not given) | inactive |
| Cc1nc(-c2cn(C3CCCN(C(=O)c4cc(F)ccc4F)C3)nn2)no1 (stereo not given) | inactive |
| Oc1ccccc1CN1CCOC[C@H]1c1ncc(-c2ccc(C(F)(F)F)cc2)[nH]1 | 70.8 µM (active) |
| Cc1nn2c(c1-c1ccnn1C(C)C)N(CC1CCOCC1)CCC2 | 44.7 µM (active) |
| O=C(NCc1ccccc1)[C@@H]1Cc2nc[nH]c2CN1Cc1cccc(OC(F)(F)F)c1 | 70.8 µM (active) |
| CCC(C)NC(=O)C1COC2(CCN(C(=O)CC(C)(C)C)CC2)N1C(=O)c1cccc(OC)c1 (stereo not given) | inactive |
| CC(=O)N1CCc2[nH]cnc2C12CCN(C(=O)c1ccc(=O)[nH]c1)CC2 | inactive |
| O=C(C1CCN(Cc2ccccc2-c2ccccc2F)CC1)N1CCC(c2ccccc2)CC1 | 25.1 µM (active) |
| C#CCNC(=O)C1CN(c2ccc(OC)cc2)C(=O)N1 (stereo not given) | inactive |
| O=C(Nc1ccccc1)N1CCc2nc(-c3ccccc3)nc(-c3ccc(Cl)cc3)c2C1 | inactive |
| C=CCNC(=O)N1CC[C@@H](CC(=O)O)[C@@H](CC2=NCCc3ccc(C)cc32)C1 | inactive |
| CN(Cc1nccn1C)C(=O)c1cc(CN2CCC(Cc3ccccc3)CC2)on1 | inactive |
| O=C1CN(Cc2ccc(-c3ccccc3)cc2)CCN1c1cc(Cl)ncn1 | 31.6 µM (active) |
| CS(=O)(=O)N1C[C@H]2CCN(C(=O)c3ccncc3F)C[C@H]21 | inactive |
| CCc1ocnc1C(=O)NC1CC(c2cc(N3CCC(O)C3)ncn2)C1 (stereo not given) | inactive |
| Cc1cccc2c(C3CCN(S(=O)(=O)c4cc(Cl)cc(Cl)c4)CC3)c[nH]c12 | 25.1 µM (active) |
| O=C(CCc1cc(Cl)no1)NCCc1noc(C2CC2)n1 | inactive |
| COCCNC(=O)c1ccc2nnc(-c3cccc(C(F)(F)F)c3)n2c1 | inactive |
| CC1CCC2(CC1)NC(=O)N(CC(=O)NCc1ccco1)C2=O (stereo not given) | inactive |
| O=C([C@@H]1C[C@H](F)CN1S(=O)(=O)c1ccc(Cl)cc1)N1CCCCC1 | inactive |

| Structure (SMILES) | Potency |
| --- | --- |
| CC(C)c1ccc(S(=O)(=O)N(C)CC2CCOC2)cc1 (stereo not given) | inactive |
| Cc1cc(C(=O)NCC2Cn3cccc3C(=O)N2CC(C)C)n(C)n1 (stereo not given) | inactive |
| O=C(NCC1CCN(c2cc(-c3ccc(Cl)cc3)[nH]n2)CC1)c1ccc(=O)[nH]c1 | inactive |
| Cc1noc(C)c1[S+](=O)([O-])N1CCn2c(nnc2C2CCCNC2)C1 (stereo not given) | inactive |
| O=C(c1ccc(-n2cnnc2)cc1)N1CCC2(CCCO2)CC1 | inactive |
| O=C(O)CC1(CC(=O)N2CCN3C(=O)c4cc(-c5ccsc5)ccc4NC(=O)[C@H]3C2)CCCC1 | inactive |
| CSc1cccc(NC(=O)N[C@H]2C[C@@H](C(=O)N[C@@H](CCCNC(=O)CC(C)(C)C)C(N)=O)N(C(=O)CC(C)(C)C)C2)c1 | inactive |
| O=C(O)c1cccc(-c2ccccn2)c1 | inactive |
| CC(=O)N1CCN(c2cc(-c3noc([C@@H]4CCCN4Cc4ccccc4)n3)ccn2)CC1 | 70.8 µM (active) |
| O=C(Cn1ccn2nc(-c3ccc(F)cc3)c(CO)c2c1=O)Nc1ccc(F)cc1F | inactive |
| COc1cc(-c2ccccc2C#N)cc(OC)c1OC | inactive |
| O=C1Cc2c(-c3ccc(F)cc3F)n[nH]c2CN1Cc1ccccc1F | inactive |
| COc1ccccc1-c1ccc(CN2CCC(NC(=O)c3ccc(Cl)nc3)C2)cc1 (stereo not given) | 50.1 µM (active) |
| Cc1ccc(CN2CCOCCNC(=O)CC2)o1 | inactive |
| Cc1noc(C)c1[S+](=O)([O-])NC1CCN(Cc2ccc(-c3ccsc3)cc2)C1 (stereo not given) | 39.8 µM (active) |
| COc1ccc(CN2C[C@H]3CN(Cc4ccc(NC(C)=O)cc4)CCN3C2=O)cc1 | 89.1 µM (active) |
| COc1ccccc1-c1onc(C)c1C(=O)NCCC(c1ccccc1)c1ccccc1 | 25.1 µM (active) |
| O=C1Nc2ccccc2CC12CCN(CC1CCCCC1)CC2 | inactive |
| COc1cc2c(cc1OC)C(CNC(=O)c1ccc(Cl)cc1)N(C(=O)Nc1ccccc1)CC2 (stereo not given) | inactive |
| CCOC(=O)C1=CN(CC(=O)Nc2ccccc2F)S(=O)(=O)N=C1C | inactive |
| COc1ccc(OC)c(CNC(=O)CC2C(=O)NCCN2CC=C(C)C)c1 (stereo not given) | inactive |
| COCCn1c(C)cnc1CC1CCN(C(=O)c2ccc(OC)cc2OC)CC1 | inactive |
| O=C(CC1Cc2ccccc2C1)N1CCN(CCO)CC(O)C1 (stereo not given) | inactive |
| COc1ccc(CC(=O)N2CCC(C(=O)N3CCC(N4Cc5ccccc5C4=O)CC3)CC2)cc1 | inactive |

| Structure (SMILES) | Potency |
| --- | --- |
| Cc1ccc(C)c(CNC(=O)c2ccc3c(c2)N(S(=O)(=O)c2ccccc2)CC3)c1 | inactive |
| Fc1ccc(CN2CCOC[C@H]2c2ncc(-c3cccnc3)[nH]2)cc1 | inactive |
| O=C1CCN(C(=O)C2CCN(C(=O)CCCc3ccccc3)CC2)CCCCCCN1 | inactive |
| Cc1ccc(-c2cccc(CN3CCCC(NC(=O)c4ccc(Cl)cc4)C3)c2)cc1Cl (stereo not given) | inactive |
| CCCS(=O)(=O)N1Cc2c(ncn2Cc2ccc(Cl)cc2)C[C@H]1C(=O)OC | inactive |
| O=C(NC1CCCCC1)[C@@H]1C[C@@H](O)CN1C1CCN(C(=O)c2ccncc2)CC1 | inactive |
| COCCn1c(C)cc(C(=O)N2CCCC(c3[nH]ccc3C(N)=O)C2)c1C (stereo not given) | inactive |
| O=C(c1cccc(F)c1)N1CCCC(CN2CCOCC2)CC1 (stereo not given) | inactive |
| O=C(NCCCc1ccccc1)C1CCc2nnc(-c3cccc(C(F)(F)F)c3)n21 (stereo not given) | inactive |
| COCCn1ccc2c(NC(=O)Cn3nc4c(cc3=O)CCCC4)cccc21 | inactive |
| Cn1cnc(S(=O)(=O)N2CCOCCNC(=O)[C@@H]3CCC[C@@H]32)c1 | inactive |
| COCCOCC(=O)N1CCC2(CC1)NCCc1c2[nH]c2ccccc12 | inactive |
| Cc1ccc(NC(=O)[C@@H]2CNC[C@H](C(=O)NCc3ccccn3)C2)cn1 | inactive |
| CSc1ccc(CNC(=O)c2noc(-c3ccc(C)cc3)n2)cc1 | inactive |
| O=C(c1cccc(O)c1)N1CCNc2cnc(Nc3cccc(F)c3)nc2C1 | 100 µM (active) |
| CCCN1C(=O)NC(Cc2nc(-c3cccnn3)no2)C1=O (stereo not given) | inactive |
| COC(=O)c1c(NC(=O)c2ccccc2)c2cc(NC(C)C)cnc2n1CC1CCCO1 (stereo not given) | inactive |
| Cn1cccc1C(=O)N[C@H]1C[C@@H](C(=O)O)N(C(=O)CSCC(=O)N2C[C@@H](NC(=O)c3cccn3C)C[C@H]2C(=O)O)C1 | inactive |
| COc1ccc(C2Cn3nnc(-c4noc(-c5ccc(OC)cc5C)n4)c3CO2)cc1 (stereo not given) | inactive |
| COc1cccc(-c2cccc(C(=O)N3CCCC3C(=O)NCC3CC3)c2)c1 (stereo not given) | inactive |
| O=C(N1CCCC1c1nc(CCOCC2CC2)no1)C1(c2ccccc2)CC1 (stereo not given) | inactive |
| CC(=O)N1Cc2ccccc2CC2(CCCN(Cc3ccncc3)C2)C1 (stereo not given) | inactive |
| Cc1ccc(C)c(NC(=O)Cn2nc3n(c2=O)CCCCC3)c1 | inactive |
| O=C(C1CCc2nnc(C3CCN([S+](=O)([O-])c4ccccc4)CC3)n21)N1CCOCC1 (stereo not given) | inactive |

| Structure (SMILES) | Potency |
| --- | --- |
| CCOc1ccc2c(n1)CCN(C(=O)c1nccn1C)C2 | inactive |
| COc1ccc2[nH]cc(CCNC(=O)C3CCCN(Cc4ccncc4)CCC(=O)NCC3)c2c1 (stereo not given) | inactive |
| CC(=O)N1Cc2ccccc2CC2(CCN(Cc3cccnc3)CC2)C1 | inactive |
| COc1ccc(-c2cc(N3CCC(NC(=O)c4ccc(N(C)C)cc4)C3)n[nH]2)cc1 (stereo not given) | 70.8 µM (active) |
| CC1(C)[C@H](Cc2cc(-c3ccccc3)on2)C[C@@H]1NS(C)(=O)=O | 89.1 µM (active) |
| CC(C)c1ccc(N2C(=O)N[C@@H]3CCN(C(=O)c4ccc(C(C)(C)C)cc4)[C@@H]3C2=O)cc1 | 79.4 µM (active) |
| NC(=O)[C@H](CCC(=O)O)NC(=O)[C@@]1(O)C[C@@H](O)[C@H](O)[C@@H](NS(=O)(=O)c2cccc(C(F)(F)F)c2)C1 | inactive |
| Cc1cccc(OCC(=O)N2CCCC(n3cc(-c4noc(C)n4)nn3)C2)c1 (stereo not given) | inactive |
| O=C(c1ccccc1F)N1CCC2(CC1)N(c1ccccc1)C(=O)CS2(=O)=O | inactive |
| O=C(Nc1cccc(-n2cccn2)c1)C1CCCN(C2CCN(Cc3ccco3)CC2)C1 (stereo not given) | inactive |
| O=C(NC1CCCC1)NC1CC(c2nnc(CO)n2C2CC2)C1 (stereo not given) | inactive |
| CSCC(=O)N1CCc2[nH]nc(-c3ccc4c(c3)OCO4)c2C1 | inactive |
| COCCOCC(=O)N1CCCC(c2nc(-c3cccnc3)no2)CCNC(=O)CC1 (stereo not given) | inactive |
| CN(C)c1ccc(C(=O)N[C@H]2C[C@H]3C(=O)NC[C@@H](CCC(=O)N4CCc5ccccc54)N3C2)cc1 | inactive |
| Cc1ccc2c(n1)N(C)[C@H](CO)CCN(Cc1ccccc1C)C2 | 89.1 µM (active) |
| COc1ccc(CC(=O)NC2CCN(c3ccc4nnc(C)n4n3)CC2)cc1 | inactive |
| COCCCNC(=O)N1CCC(Cc2noc(-c3ccncc3)n2)C1 (stereo not given) | inactive |
| COc1ccc(CN2CCN3C(=O)N(c4ccccc4)C[C@H]3C2)cn1 | inactive |
| O=C1Nc2ccc(-c3ccsc3)cc2C(=O)N2CC[C@H](NS(=O)(=O)c3cccs3)[C@@H]12 | inactive |
| CC(C)OCCCNC(=O)c1cc(-c2ccc(C(F)(F)F)cc2)nc2c1cnn2C | 44.7 µM (active) |
| CCOc1ccccc1C(=O)N1Cc2cnc(Cc3ccc(OC)cc3)nc2C1 | inactive |
| Cc1cccc(OCCc2noc(C3CCCN(Cc4ccccc4C#N)C3)n2)c1 (stereo not given) | 89.1 µM (active) |
| CCCS(=O)(=O)N1CCC(Nc2nccnc2OCC)CC1 | inactive |
